From PubChem BioAssay (Tox21) come the findings set out here.

Test [1] in a line: qHTS RealTime-Glo MT Cell Viability Assay in HEK293 cells - 0 hour (AID 1224880). Further: top concentration of the series differs between compounds; nearly all actives have a fitted effect of over 45% in size. In short, it runs like this:
(§1)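 Luminescence, which tracks viable cell number through reduction of the prosubstrate to a NanoLuc substrate, was read over continuous 37 C culture. Cells (600/well) were premixed with reagent and rested 5 h before 23 nL of compound in DMSO was pinned.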
In general terms: In qHTS, concentration-response curves come from the screen itself.

Test [2] can be described thus: A CellTox Green Cytotoxicity Assay to monitor cytotoxicity in HEK293 cells - 32 hour (AID 1224881). Further: nearly all actives have a fitted effect of over 40% in size. The gist of the method: (§2)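 Fluorescence from a DNA-binding dye excluded by viable cells was measured repeatedly in the same HEK293 wells (600 cells/well) during continuous compound exposure at 37 C. Each assay gives one read point: 0, 8, 16, 24, 32 or 40 h.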
Test [3] in a line: A CellTox Green Cytotoxicity Assay to monitor cytotoxicity in HepG2 cells - 0 hour (AID 1224882). Further: nearly all actives have a fitted effect of over 35% in size. In short, it runs like this:
(§3)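 Real-time cytotoxicity: fluorescence of a cell-impermeant cyanine dye binding DNA of dead HepG2 cells, measured repeatedly (0–40 h) during compound exposure at 37 C. Cells seeded 600/well with reagent, dosed after 5 h.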

Test [4] can be described thus: A CellTox Green Cytotoxicity Assay to monitor cytotoxicity in HepG2 cells - 32 hour (AID 1224883). Further: nearly all actives have a fitted effect of over 50% in size. Further: potency means the concentration at half of the fitted maximal effect. In short, it runs like this: as §3
Test [5] in a line: A CellTox Green Cytotoxicity Assay to monitor cytotoxicity in HEK293 cells - 8 hour (AID 1224884). Further: nearly all actives have a fitted effect of over 35% in size. In short, it runs like this: as §2
A short description of test [6]: qHTS RealTime-Glo MT Cell Viability Assay in HepG2 cells - 16 hour (AID 1224885). Further: nearly all actives have a fitted effect of over 50% in size. In short, it runs like this:
(§4)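 HepG2 cells were seeded at 600 cells/well together with NanoLuc luciferase and a cell-permeant prosubstrate, preincubated 5 h at 37 C/5% CO2, then pin-dosed with compounds in DMSO. Nonlytic luminescence from viable cells was read at each time point.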

The nature of test [7]: qHTS RealTime-Glo MT Cell Viability Assay in HEK293 cells - 24 hour (AID 1224886). Further: top concentration of the series differs between compounds; nearly all actives have a fitted effect of over 50% in size. The gist of the method: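 HEK293 cells were seeded at 600 cells/well together with NanoLuc luciferase and cell-permeant prosubstrate, preincubated 5 h at 37 C/5% CO2, then given compound in DMSO by pintool. Luminescence from viable-cell prosubstrate reduction was read repeatedly over 40 h.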

The nature of test [8]: qHTS RealTime-Glo MT Cell Viability Assay in HEK293 cells - 8 hour (AID 1224887). Further: top concentration of the series differs between compounds; nearly all actives have a fitted effect of over 50% in size. In short, it runs like this:
as §1

The nature of test [9]: A CellTox Green Cytotoxicity Assay to monitor cytotoxicity in HEK293 cells - 16 hour (AID 1224888). Further: nearly all actives have a fitted effect of over 35% in size. In short, it runs like this:
as §2

Test [10] in a line: qHTS RealTime-Glo MT Cell Viability Assay in HepG2 cells - 0 hour (AID 1224889). Further: nearly all actives have a fitted effect of over 50% in size. In short, it runs like this: as §4
A short description of test [11]: A CellTox Green Cytotoxicity Assay to monitor cytotoxicity in HepG2 cells - 8 hour (AID 1224890). Further: nearly all actives have a fitted effect of over 45% in size. In short, it runs like this:
as §3

Test [12] can be described thus: qHTS assay to identify small molecule antagonists of the androgen receptor (AR) signaling pathway using the MDA cell line in the presence of 0.5 nM R1881 - cell viability counter screen (AID 1259242). Further: nearly all actives have a fitted effect of over 45% in size. The gist of the method:
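Live-cell protease activity was measured by CellTiter-Fluor fluorescence after 30 min. Before that, MDA-kb2 MMTV-luciferase cells had 16 hr at 37C without CO2, exposed to test compounds and 0.5 nM R1881 final.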

The target of test [13] is Estrogen receptor (Homo sapiens) (UniProt P03372). The experiment in a line: qHTS assay to identify small molecule antagonists of the estrogen receptor alpha (ER-alpha) signaling pathway using the BG1 cell line in the presence of 0.1 nM 17-beta-estradiol (AID 1259244). Further: nearly all actives have a fitted effect of over 50% in size. In short, it runs like this:
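Luciferase luminescence (ONE-Glo, 30 min at room temperature) was read after 22 hr at 37C exposure to compounds plus 17beta-estradiol at 0.1 nM final. Cells were VM7Luc4E2 with endogenous ER-alpha and an ERE-driven luciferase, pre-cultured 5 days in hormone-depleted medium.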

The nature of test [14]: qHTS assay to identify small molecule phospholipidosis (PLD) inducers (AID 1259344; active means well fitted curve in the direction sought with a large enough effect; an effect the other way counts as inactive or inconclusive). The gist of the method: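 After 4 h attachment on collagen I, HepG2 cells were dosed with compound alongside LipidTOX Red, kept 24 h at 37 C, fixed, and imaged for lamellar phospholipid pits.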
The nature of test [15]: qHTS assay to identify small molecule HDAC inhibitors (AID 1259364). Further: top concentration of the series differs between compounds; nearly all actives have a fitted effect of over 45% in size. In short, it runs like this: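 Luminescence read after 30 min room-temperature HDAC-Glo incubation measures cellular class I/II HDAC activity. Compounds were applied for 2 hr at 37 C to HCT-116 wild-type cells seeded the day before.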
Test [16] in a line: qHTS assay to identify small molecule HDAC inhibitors - cell viability counter screen (AID 1259365). In short, it runs like this:
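Counter screen in wild-type HCT-116 cells: compounds dissolved in DMSO are pin-transferred onto overnight-plated cells and left 2hr at 37C. ATP-based CellTiter-Glo luminescence then measures viable cells.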

Test [17] in a line: qHTS assay to identify small molecule antagonists of the sonic hedgehog signaling (Shh) pathway - cell viability counter screen (AID 1259367). Further: nearly all actives have a fitted effect of over 55% in size. In short, it runs like this: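 Conditioned medium drove Shh signaling in 3T3 Gli1-Luc cells exposed to compounds at 37C and 5% CO2. Viability was determined from CellTiter-Fluor fluorescence, with reagent incubated 1 hr after 23 hr of treatment.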

Test [18] can be described thus: qHTS assay to identify small molecule antagonists of the estrogen receptor alpha (ER-alpha) signaling pathway using the BG1 cell line in the presence of 0.1 nM 17-beta-estradiol - cell viability counter screen (AID 1259241). Further: nearly all actives have a fitted effect of over 40% in size. In short, it runs like this: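 Cells were plated and left 24 hr, compounds in DMSO were pinned in, 17beta-estradiol was added to 0.1 nM final, and after 22 hr CellTiter-Fluor reagent was added for 30 min before fluorescence was read.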

Test [19] is described as follows: qHTS assay to identify small molecule agonists of the sonic hedgehog signaling (Shh) pathway - cell viability counter screen (AID 1259366). Further: nearly all actives have a fitted effect of over 50% in size. The gist of the method: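 Cells are plated at 2,000 per well and left 4hr at 37C, 5% CO2 before compound addition. After 23hr of treatment, CellTiter-Fluor reagent is added for 1hr at 37C and fluorescence is measured.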
For test [20], the target named is Androgen receptor (Homo sapiens) (UniProt P10275). The experiment in a line: qHTS assay to identify small molecule antagonists of the androgen receptor (AR) signaling pathway using the MDA cell line in the presence of 0.5 nM R1881 (AID 1259243). Further: nearly all actives have a fitted effect of over 50% in size. The gist of the method:
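Luminescent reporter readout (ONE-Glo, 30 min, room temperature) after 16 hr co-treatment of MDA-kb2 cells with test compounds and 0.5 nM R1881 final, at 37C without CO2. The MMTV-driven luciferase responds to both AR and GR.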

A number with no mark means an inactive call. Results filed as inconclusive are left out. The source made the active and inactive calls. Unless noted, the call rests on the fitted dose curve; in most records, active means well fitted curve in the direction sought with a large enough effect in the repeat runs; inconclusive means weak or mixed curves; inactive means no such curve, though single readings can be large; an effect the other way counts as inactive or inconclusive.

Sequence of Estrogen receptor (Homo sapiens) (P03372 whole entry, looked up): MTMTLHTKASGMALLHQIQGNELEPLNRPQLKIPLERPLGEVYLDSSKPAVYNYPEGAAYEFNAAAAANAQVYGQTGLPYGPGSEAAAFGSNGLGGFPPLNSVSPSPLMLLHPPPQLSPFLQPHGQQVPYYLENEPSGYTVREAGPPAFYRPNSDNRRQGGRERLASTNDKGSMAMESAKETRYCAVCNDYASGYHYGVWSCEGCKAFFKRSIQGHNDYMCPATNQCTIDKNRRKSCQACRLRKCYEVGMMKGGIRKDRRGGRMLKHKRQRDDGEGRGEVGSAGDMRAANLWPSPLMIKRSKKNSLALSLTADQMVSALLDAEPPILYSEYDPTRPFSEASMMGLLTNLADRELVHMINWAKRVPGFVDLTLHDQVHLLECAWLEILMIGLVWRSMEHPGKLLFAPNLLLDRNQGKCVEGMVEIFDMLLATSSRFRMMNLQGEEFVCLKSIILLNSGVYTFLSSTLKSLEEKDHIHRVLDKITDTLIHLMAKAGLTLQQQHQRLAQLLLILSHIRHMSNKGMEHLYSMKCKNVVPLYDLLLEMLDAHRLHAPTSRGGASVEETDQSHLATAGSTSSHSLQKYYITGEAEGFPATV
Sequence of Androgen receptor (Homo sapiens) (P10275 whole entry, looked up): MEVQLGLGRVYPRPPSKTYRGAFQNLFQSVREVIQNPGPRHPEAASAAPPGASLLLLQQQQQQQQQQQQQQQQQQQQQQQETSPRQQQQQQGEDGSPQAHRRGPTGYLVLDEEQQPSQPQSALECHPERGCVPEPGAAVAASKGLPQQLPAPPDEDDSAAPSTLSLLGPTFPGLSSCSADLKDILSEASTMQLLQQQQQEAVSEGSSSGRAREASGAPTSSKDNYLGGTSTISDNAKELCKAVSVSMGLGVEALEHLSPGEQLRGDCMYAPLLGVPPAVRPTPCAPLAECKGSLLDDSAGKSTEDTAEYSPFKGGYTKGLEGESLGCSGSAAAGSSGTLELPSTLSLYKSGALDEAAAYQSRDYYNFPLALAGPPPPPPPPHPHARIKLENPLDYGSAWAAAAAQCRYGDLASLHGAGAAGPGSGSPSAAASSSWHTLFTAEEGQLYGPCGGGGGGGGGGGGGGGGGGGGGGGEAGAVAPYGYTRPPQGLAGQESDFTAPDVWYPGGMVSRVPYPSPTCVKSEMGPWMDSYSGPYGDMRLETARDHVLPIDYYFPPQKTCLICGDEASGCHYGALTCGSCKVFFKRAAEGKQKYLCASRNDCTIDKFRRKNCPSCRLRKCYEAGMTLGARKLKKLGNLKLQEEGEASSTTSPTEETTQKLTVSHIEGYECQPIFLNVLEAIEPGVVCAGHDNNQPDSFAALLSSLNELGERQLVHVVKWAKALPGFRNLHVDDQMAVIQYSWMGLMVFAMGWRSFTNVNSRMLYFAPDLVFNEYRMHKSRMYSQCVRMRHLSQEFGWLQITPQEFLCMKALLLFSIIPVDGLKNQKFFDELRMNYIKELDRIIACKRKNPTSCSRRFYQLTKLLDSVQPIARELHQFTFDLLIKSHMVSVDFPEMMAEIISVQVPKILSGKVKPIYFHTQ

`O=C(O)CCNC(=O)c1ccc(N=Nc2ccc(O)c(C(=O)O)c2)cc1`: the compound was called inactive in test [1], in test [6], in test [12], in [13], in test [16] and in test [17]. The Potency result in test [2], in test [3], in test [4], in test [5], in [7] and in test [8] was “inactive” each time. Further, the Potency result in test [9], in test [10], in [11], in test [14] and in [15] was “inactive” in each case.

In the case of `C1=C\CC/C=C\CC/C=C\CC/1`, the result in test [1], in [6], in [18], in [12] and in test [16] was inactive. The Potency result in test [2], in test [3], in [4], in test [5], in test [7] and in test [8] was “inactive” each time. Besides, the Potency result in [9], in [10], in test [11], in [15] and in test [19] was “inactive” throughout.

Consider `c1ccc(SCCSc2ccccc2)cc1`, for which the call in [1], in test [6], in [18], in test [12], in test [16] and in test [17] was inactive. For the same compound, the Potency entry in test [2], in test [3], in [4], in [5], in test [7] and in test [8] was “inactive” in each case. Besides, the Potency entry in [9], in [10], in test [11] and in test [19] was “inactive” each time.

Take `CCCCCCCCN(C)CCCCCCCC`: the call in test [1], in test [6], in test [18], in test [12], in test [13] and in test [16] was inactive. Also, the compound was classed as inactive in test [17]. Further, the Potency result in test [2], in test [3], in [5], in test [7], in test [8] and in test [9] was “inactive” in each case. The Potency result in [10], in [20], in [15] and in test [19] was “inactive” each time. The Potency in [4] is 22.1 µM (active).

For `CC(C)COC(=O)C(C)C`, the result in [1], in [6], in test [18], in [12], in test [13] and in [16] was inactive. For the same compound, the Potency result in [2], in [3], in test [4], in test [5], in test [7] and in [8] was “inactive” in each case. Also, the Potency result in test [9], in [10], in test [15] and in test [19] was “inactive” each time.

Turning to `NS(=O)(=O)c1cc2c(cc1Cl)NC(CSCc1ccccc1)=NS2(=O)=O`, the result in [1], in test [6], in test [18], in [12], in [13] and in test [16] was inactive. For the same compound, the Potency entry in test [2], in [3], in test [4], in [5], in test [7] and in test [8] was “inactive” throughout. The Potency result in test [10], in test [11], in test [14], in test [15] and in test [19] was “inactive” throughout.

On to `Cc1c(F)cc2c(=O)c(C(=O)O)cn3c2c1CCC3C` (stereo not drawn), for which the compound was called inactive in test [1], in test [6], in [18], in [12], in test [13] and in test [16]. Moreover, in test [17], the outcome was inactive. Further, the Potency entry in test [2], in [3], in [4], in [5], in test [7] and in test [8] was “inactive” in each case. Also, the Potency result in test [10], in test [11], in test [20], in test [15] and in test [19] was “inactive” each time.
